In PubChem BioAssay (NCATS):
Inconclusive results are not listed. Calls of active or inactive are those of the source. Unless noted, the call rests on the fitted dose curve; in most records, active means well fitted curve in either direction with a large enough effect (not every such curve was filed as active); inconclusive means small, poorly fitted or top-dose-only effect, or another doubt; inactive means flat fitted curve, though single readings scatter.

Key:
[1] = molecular target: Lysosomal acid glucosylceramidase (Homo sapiens) (UniProt P04062); experiment: Glucocerebrosidase-p2 (AID 348; in the data active means potency below about 10 µM; further: potency means the concentration at half of the fitted maximal effect); settings: purified GBA, blue fluorogenic substrate, 40 min
Procedure, shortened: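 Normal human glucocerebrosidase (0.2 nM) with blue fluorogenic substrate (80 uM final) in citrate/phosphate pH 5.9 with 10mM sodium taurocholate, 0.01% tween-20; 40 min RT, NaOH/glycine stop; fluorescence Ex 365/Em 440; AC50 from a titration from 0.6 nM upwards.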

[2] = AP1 Signaling Pathway (AID 357); settings: ME-180 AP-1-bla reporter, EGF-induced, beta-lactamase ratio, 5 h; at 7.69 µM (top of the series) unless noted; further: on the % scale 0 is the no-effect control and ±100 the full control effect
Procedure, shortened: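 ME-180 cells with beta-lactamase reporter under AP-1 response element, stimulated with EC50 EGF; compounds tested in titration series, 5 h at 37 °C. CCF4 substrate added 2.5 h at room temperature; 460/530 nm emission ratio gave %activity and AC50.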

[3] = molecular target: Cytochrome P450 1A2 (Homo sapiens) (UniProt P05177); experiment: p450-cyp1a2 (AID 410; calls by dose curve;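 further: -100% = full effect of reference inhibitor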); settings: recombinant CYP1A2, luciferin-ME demethylation, luminescence; series mostly up to 11.4 µM
Procedure, shortened: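 Luminescent demethylation readout: Luciferin-ME (100uM, equal to Km) turned over by 20nM CYP1A2 for 60 min at room temperature after NADPH regeneration addition, following 10 min compound preincubation. Normalization used 57 uM furafylline as full inhibition.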

[4] = NFAT Signaling Pathway (AID 444); settings: Jurkat NFAT-bla M1, carbachol, beta-lactamase ratio, 5 h; at 7.69 µM (top of the series) unless noted;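 further: carbachol stimulus at about its EC50 of 1 µM final; on the % scale 0 is the no-effect control and ±100 the full control effect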
Procedure, shortened: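 Jurkat cells carrying an NFAT-driven β-lactamase reporter and co-transfected muscarinic M1 receptor were treated with compound plus carbachol (1 uM final, an EC50 level) for 5 h at 37 °C. CCF4 loading followed for 1 h at RT; 460/530 nm ratio gave %activity.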

[5] = Stat Signaling Pathway (AID 446); settings: ME-180 (cervical carcinoma) SIE beta-lactamase reporter, IL-6 stimulated, 5 h; at 7.69 µM (top of the series) unless noted;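 further: ME-180 cervical cancer cells given 40 pM IL-6 alongside compound; SIE-controlled beta-lactamase reporter measured as 460/530 nm FRET emission ratio; on the % scale 0 is the no-effect control and ±100 the full control effect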
Procedure, shortened: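 FRET read-out (405 nm excitation, 460/530 nm emission) of a beta-lactamase reporter under a STAT-inducible element in ME-180 cervical carcinoma cells. Cells with compound receive 40 pM IL-6 for 5 h. Values are normalised to AC90 stimulation and AC90 JAK-inhibitor controls.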

[6] = molecular target: Glucocorticoid receptor (Homo sapiens) (UniProt P04150); experiment: GR-GFP Redistribution (AID 450;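 active means compounds whose dose series gives a full or clear partial fitted curve of increased nuclear translocation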; further: potency means the concentration at half of the fitted maximal effect); settings: U2OS GR-GFP nuclear translocation, laser cytometry, 2 h
[7] = molecular target: Glucocorticoid receptor (Homo sapiens) (UniProt P04150); experiment: GR-EFC Redistribution (AID 451; calls by dose curve; further: potency means the concentration at half of the fitted maximal effect); settings: CHO-K1 GR-EFC translocation, beta-gal luminescence, 2 h
Procedure, shortened: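 CHO-K1 cells stably expressing nuclear-localized β-gal enzyme acceptor and GR fused C-terminally to the enzyme donor fragment; ligand-driven nuclear translocation restores β-gal by complementation. Compounds titrated up to 46 uM final, 2 h at 37 °C; luminescence read.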

[8] = molecular target: Mitogen-activated protein kinase 10 (Mus musculus) (UniProt Q61831); experiment: JNK3 AlphaScreen Assay (AID 530); settings: JNK3 lysate, c-Jun phosphorylation; series mostly up to 11.4 µM;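 further: kinase came from lysate of stimulated human HepG2 cells; signal reports phosphorylation of biotinylated GST-cJun 1-79 at Ser73 with 10 µM ATP; on the % scale 0 is the no-effect control and ±100 the full control effect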
Procedure, shortened: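 Phosphorylation of biotinylated GST-cJun(1-79) at Ser73 is measured by AlphaScreen proximity luminescence. Enzyme is JNK3 in HepG2 lysates activated with interleukin-1beta and tumor necrosis factor alpha; ATP is 10 uM final.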

[9] = molecular target: 3',5'-cyclic-AMP phosphodiesterase 4B (Homo sapiens) (UniProt Q07343); experiment: qHTS Assay for Inhibitors of PDE-IV (AID 607; active means well fitted activation curve with a large enough effect in the main read-out, with a control signal flat, not every such curve was filed as active; further: % of control where 0% means no effect); settings: HEK293 ACTOne CNG channel cells, membrane potential fluorescence; series mostly up to 22.9 µM
Procedure, shortened: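 Cell-based read-out of cAMP via a modified cyclic nucleotide-gated channel and membrane potential dye (535/590 nm) in HEK293 cells expressing PDE4 endogenously. Compounds tested up to 22.9 uM final; 100 uM RO 20-1724 reference.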

Glucocorticoid receptor (Homo sapiens), sequence (P04150 whole entry, looked up, the tested form may be a part): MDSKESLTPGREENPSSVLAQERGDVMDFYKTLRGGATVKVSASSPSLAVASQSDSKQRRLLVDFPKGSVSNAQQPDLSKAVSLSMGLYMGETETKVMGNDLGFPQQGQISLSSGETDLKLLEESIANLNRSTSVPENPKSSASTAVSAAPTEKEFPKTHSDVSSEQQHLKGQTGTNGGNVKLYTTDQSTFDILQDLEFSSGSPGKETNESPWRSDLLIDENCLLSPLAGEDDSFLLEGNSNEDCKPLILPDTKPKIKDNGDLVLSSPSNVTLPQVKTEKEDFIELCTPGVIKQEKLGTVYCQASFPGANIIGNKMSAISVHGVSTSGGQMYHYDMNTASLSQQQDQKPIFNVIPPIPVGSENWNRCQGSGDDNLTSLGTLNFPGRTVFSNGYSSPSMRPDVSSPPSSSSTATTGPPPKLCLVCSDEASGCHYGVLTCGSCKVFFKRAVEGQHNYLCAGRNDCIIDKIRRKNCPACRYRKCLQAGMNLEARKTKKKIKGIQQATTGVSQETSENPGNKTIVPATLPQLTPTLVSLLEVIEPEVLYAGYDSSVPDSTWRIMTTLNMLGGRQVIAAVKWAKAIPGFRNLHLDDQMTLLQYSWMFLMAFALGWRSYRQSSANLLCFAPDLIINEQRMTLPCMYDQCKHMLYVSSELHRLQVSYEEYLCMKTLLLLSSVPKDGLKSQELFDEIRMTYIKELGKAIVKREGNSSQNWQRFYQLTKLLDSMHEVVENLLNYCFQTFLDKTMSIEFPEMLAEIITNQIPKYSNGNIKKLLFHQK
Cytochrome P450 1A2 (Homo sapiens), sequence (P05177 whole entry, looked up): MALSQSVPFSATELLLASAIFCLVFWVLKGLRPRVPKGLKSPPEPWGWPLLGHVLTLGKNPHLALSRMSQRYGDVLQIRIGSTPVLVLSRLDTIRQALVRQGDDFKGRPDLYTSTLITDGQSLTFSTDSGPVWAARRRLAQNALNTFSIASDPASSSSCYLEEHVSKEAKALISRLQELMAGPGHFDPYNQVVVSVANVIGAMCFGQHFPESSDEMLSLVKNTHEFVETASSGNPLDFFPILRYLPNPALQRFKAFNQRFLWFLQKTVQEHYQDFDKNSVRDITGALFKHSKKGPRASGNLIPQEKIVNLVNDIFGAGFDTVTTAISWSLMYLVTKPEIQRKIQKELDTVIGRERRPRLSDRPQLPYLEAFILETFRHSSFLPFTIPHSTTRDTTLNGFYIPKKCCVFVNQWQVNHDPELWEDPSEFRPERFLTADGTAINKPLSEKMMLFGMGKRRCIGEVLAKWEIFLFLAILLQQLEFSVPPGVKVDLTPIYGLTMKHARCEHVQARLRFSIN
Lysosomal acid glucosylceramidase (Homo sapiens), sequence (P04062 whole entry, looked up): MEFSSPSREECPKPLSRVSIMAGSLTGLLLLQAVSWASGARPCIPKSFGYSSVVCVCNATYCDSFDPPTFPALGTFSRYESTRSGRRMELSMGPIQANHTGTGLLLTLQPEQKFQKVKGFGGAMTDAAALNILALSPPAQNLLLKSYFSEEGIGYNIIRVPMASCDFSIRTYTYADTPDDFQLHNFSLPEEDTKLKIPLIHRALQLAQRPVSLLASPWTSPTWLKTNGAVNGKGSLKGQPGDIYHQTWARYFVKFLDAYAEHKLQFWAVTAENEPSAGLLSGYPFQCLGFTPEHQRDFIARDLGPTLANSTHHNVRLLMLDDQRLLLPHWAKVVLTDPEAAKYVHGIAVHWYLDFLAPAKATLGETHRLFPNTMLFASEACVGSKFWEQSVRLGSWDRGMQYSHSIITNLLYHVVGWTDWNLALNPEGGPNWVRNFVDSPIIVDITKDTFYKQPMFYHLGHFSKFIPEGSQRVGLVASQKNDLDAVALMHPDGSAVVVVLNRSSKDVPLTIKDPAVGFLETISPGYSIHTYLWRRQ
3',5'-cyclic-AMP phosphodiesterase 4B (Homo sapiens), sequence (Q07343 whole entry, looked up): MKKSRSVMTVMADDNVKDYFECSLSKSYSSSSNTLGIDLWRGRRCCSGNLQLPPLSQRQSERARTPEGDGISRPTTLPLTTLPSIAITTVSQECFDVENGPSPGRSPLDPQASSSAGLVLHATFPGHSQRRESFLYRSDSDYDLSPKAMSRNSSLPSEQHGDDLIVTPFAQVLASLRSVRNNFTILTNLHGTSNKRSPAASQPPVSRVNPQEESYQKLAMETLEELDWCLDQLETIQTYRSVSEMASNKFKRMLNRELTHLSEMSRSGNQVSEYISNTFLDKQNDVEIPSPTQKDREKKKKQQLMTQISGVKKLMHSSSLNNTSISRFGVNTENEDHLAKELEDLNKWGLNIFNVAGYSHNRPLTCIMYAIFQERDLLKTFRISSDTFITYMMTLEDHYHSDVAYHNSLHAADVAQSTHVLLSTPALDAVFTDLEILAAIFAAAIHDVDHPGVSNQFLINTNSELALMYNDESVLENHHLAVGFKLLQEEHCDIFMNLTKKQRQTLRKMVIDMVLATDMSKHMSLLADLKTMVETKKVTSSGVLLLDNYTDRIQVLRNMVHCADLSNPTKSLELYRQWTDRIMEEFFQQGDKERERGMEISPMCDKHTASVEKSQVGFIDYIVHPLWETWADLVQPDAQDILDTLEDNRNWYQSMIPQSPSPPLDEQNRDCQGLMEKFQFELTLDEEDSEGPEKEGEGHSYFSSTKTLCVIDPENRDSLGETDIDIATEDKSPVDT

Nc1ncnc2c1ncn2[C@H]1O[C@@H](C(=O)OCCO)[C@@H](O)[C@H]1O
inactive: Potency [1] > 11.4 µM | activity change, negative = inhibition [2] 1.75% | Potency [3] | activity change, negative = inhibition [4] 21.4% | activity, negative = inhibition [5] 25.7% | Potency [6] > 46 µM | Potency [7] > 9.22 µM | Potency [8] | Potency [9]

O=C(O)[C@H]1CC=CC[C@@H]1C(=O)Nc1cccc(O)c1
inactive: Potency [1] > 11.4 µM | activity change, negative = inhibition [2] -4.95% | Potency [3] | activity change, negative = inhibition [4] 9.88% | activity, negative = inhibition [5] 1.44% | Potency [6] > 46 µM | Potency [7] > 9.22 µM | Potency [8] | Potency [9]

C[C@H]1O[C@@H](CC(=O)O)Cc2c1c(O)c1c(O)cc(-c3cc(=O)c4c(=O)c5c(c(=O)c=4c3=O)C[C@H](CC(=O)O)O[C@@H]5C)c(O)c1c2O
inactive: Potency [1] > 11.4 µM | activity change, negative = inhibition [2] 13% | activity change, negative = inhibition [3] -29.1% [at 2.29 µM] | activity change, negative = inhibition [4] 9.83% | activity, negative = inhibition [5] -5.2% | Potency [6] > 46 µM | Potency [7] > 9.22 µM | Potency [8] | Potency [9]

N[C@@](CC(=O)O)(Cc1ccccc1)C(=O)O
inactive: Potency [1] > 11.4 µM | activity change, negative = inhibition [2] -6.1% | activity change, negative = inhibition [3] -13.4% [at 2.29 µM] | activity change, negative = inhibition [4] 0.819% | activity, negative = inhibition [5] 6.06% | Potency [6] > 46 µM | Potency [7] > 9.22 µM | Potency [8] | Potency [9]

NS(=O)(=O)c1ccc(NCc2nc3ccccc3[nH]2)cc1
inactive: Potency [1] > 11.4 µM | activity change, negative = inhibition [2] 2.25% | activity change, negative = inhibition [3] -18.8% [at 2.29 µM] | activity change, negative = inhibition [4] 8.2% | activity, negative = inhibition [5] 9.55% | Potency [6] > 46 µM | Potency [7] > 9.22 µM | Potency [8] | Potency [9]

O=C(O)[C@H](Cc1cc(I)c(O)c(I)c1)C1CCCCC1
inactive: Potency [1] > 11.4 µM | activity change, negative = inhibition [2] -29.2% | activity change, negative = inhibition [3] -8.8% [at 2.29 µM] | activity change, negative = inhibition [4] 1.46% | activity, negative = inhibition [5] -16% | Potency [6] > 46 µM | Potency [7] > 9.22 µM | Potency [8] | Potency [9]

C[N+]1(CCCC[N+]2(C)CCCCCCC2)CCCCCCC1
inactive: Potency [1] > 11.4 µM | activity change, negative = inhibition [2] 0.612% | activity change, negative = inhibition [3] -10.4% [at 2.29 µM] | activity change, negative = inhibition [4] -24.9% | activity, negative = inhibition [5] -6.69% | Potency [6] > 46 µM | Potency [7] > 9.22 µM | Potency [8] | Potency [9]

Cn1ncc2c(Cl)ncnc21
inactive: Potency [1] > 11.4 µM | activity change, negative = inhibition [2] 2.44% | Potency [3] | activity change, negative = inhibition [4] 17.9% | activity, negative = inhibition [5] 13.8% | Potency [6] > 46 µM | Potency [7] > 9.22 µM | Potency [8] | Potency [9]

[Cu].[O-]/N=C1/C(=[OH+])Nc2ccccc21.[O-]Nc1c(O)[nH]c2ccccc12
inactive: Potency [1] > 11.4 µM | activity change, negative = inhibition [2] 3.32% | activity change, negative = inhibition [3] -20.1% [at 2.29 µM] | activity change, negative = inhibition [4] 13.2% | activity, negative = inhibition [5] 5.41% | Potency [6] > 46 µM | Potency [7] > 9.22 µM | Potency [8] | Potency [9]

Nc1nc(-c2ccccc2)c(-c2ccccc2)c(-c2nc(N)nc(-c3ccccc3)c2-c2ccccc2)n1
inactive: Potency [1] > 11.4 µM | activity change, negative = inhibition [2] -1.08% | Potency [3] | activity change, negative = inhibition [4] 16.1% | activity, negative = inhibition [5] 3.19% | Potency [6] > 46 µM | Potency [7] > 9.22 µM | Potency [8] | Potency [9]

Cn1c(=O)c2[nH]c(CCCc3ccc([N+](=O)[O-])cc3)nc2n(C)c1=O
inactive: Potency [1] > 11.4 µM | activity change, negative = inhibition [2] 1.15% | Potency [3] | activity change, negative = inhibition [4] -1.84% | activity, negative = inhibition [5] 6% | Potency [6] > 46 µM | Potency [7] > 9.22 µM | Potency [8] | Potency [9]

O=C(O)[C@@H]1CS[C@@]2(CCCN(Cc3ccccc3)C2)N1
inactive: Potency [1] > 11.4 µM | activity change, negative = inhibition [2] 8.03% | activity change, negative = inhibition [3] -12% [at 2.29 µM] | activity change, negative = inhibition [4] 18.2% | activity, negative = inhibition [5] 2.47% | Potency [6] > 46 µM | Potency [7] > 9.22 µM | Potency [8] | Potency [9]

O=S(=O)(O)[C@@H](c1ccccc1)[C@@H](O)c1ccccc1
inactive: Potency [1] > 11.4 µM | activity change, negative = inhibition [2] 1.17% | activity change, negative = inhibition [3] -13.9% [at 2.29 µM] | activity change, negative = inhibition [4] 8.34% | activity, negative = inhibition [5] 8.88% | Potency [6] > 46 µM | Potency [7] > 9.22 µM | Potency [8] | Potency [9]

O=C(O)c1ccccc1C1c2ccccc2Oc2ccccc21
inactive: Potency [1] > 11.4 µM | activity change, negative = inhibition [2] 2.36% | activity change, negative = inhibition [3] -20.4% [at 2.29 µM] | activity change, negative = inhibition [4] 4.13% | activity, negative = inhibition [5] 0.279% | Potency [6] > 46 µM | Potency [7] > 9.22 µM | Potency [8] | Potency [9]

COC(=O)[C@]1(C)CCC(c2ccc(C)cc2)=C(CC(=O)O)C1
inactive: Potency [1] > 11.4 µM | activity change, negative = inhibition [2] -2.42% | activity change, negative = inhibition [3] -8.4% [at 2.29 µM] | activity change, negative = inhibition [4] -1.89% | activity, negative = inhibition [5] 2.79% | Potency [6] > 46 µM | Potency [7] > 9.22 µM | Potency [8] | Potency [9]
